Over roughly 16,000 sequences, “rpm ratio (pull-down/input)” has its median near 0.5; the highest 2% begin near 5.5. The full list was thinned out, with the highest values kept by preference.

The assay deals with T1, MBP-FoxP3dN (Mus musculus, UniProt Q99JB6 188-423).
T1 sequence: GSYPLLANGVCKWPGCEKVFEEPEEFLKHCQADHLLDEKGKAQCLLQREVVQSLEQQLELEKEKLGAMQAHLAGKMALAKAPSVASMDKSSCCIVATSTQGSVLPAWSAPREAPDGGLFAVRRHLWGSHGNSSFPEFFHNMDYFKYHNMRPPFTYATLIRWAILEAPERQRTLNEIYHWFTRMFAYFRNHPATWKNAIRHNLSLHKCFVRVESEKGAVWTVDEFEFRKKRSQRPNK
Put plainly: PD-seq (MBP pull-down with sequencing); 20 mM Tris-HCl pH 7.5, 100 mM NaCl, 1.5 mM MgCl2, 0.4 uM protein, 0.1 uM dsDNA library, 30 min, room temperature, amylose pull-down; high values mean tight binding. The following applies: protein: recombinant; tags: His6-MBP; chain copies: 2; dsDNA, one strand shown. The method, boiled down:
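A degenerate double-stranded DNA library, filled in with Klenow, was added at 0.1 µM to 0.4 µM His6-MBP-tagged mouse FoxP3 or FoxP1 fragment lacking the N-terminus, expressed in E. coli. Incubation lasted 30 min at room temperature in Tris pH 7.5 buffer with NaCl and MgCl2, after which complexes were collected on amylose resin, washed three times, digested with proteinase K to free the DNA, barcoded by PCR and sequenced by Illumina. Binding is the pooled-replicate reads-per-million enrichment of pull-down over input.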
As for “GATGATTGTTCTCCCAGCTGATGAATTGCTAACTTCGAGTAAACAAATTTTCCTAATCTTTCTGTTCAAGCGCCATCTAC”, the binding signal is 0.723 RPM ratio (pull-down/input).

Consider “GATGATTGTTCTCCCAGCTGATGAATTTCACGAATCGAGTAAACAAATTTTCCTAATCTTTCTGTTCAAGCGCCATCTAC”, for which the binding signal is 0.212 RPM ratio (pull-down/input).

For the sequence “GATGATTGTTCTCCCAGCTGATGAATTGTGCCACTCGAGTAAACAAATTTTCCTAATCTTTCTGTTCAAGCGCCATCTAC”, the binding signal was 6.84 RPM ratio (pull-down/input).

As for “GATGATTGTTCTCCCAGCTGATGAATTAGTCCGCTCGAGTAAACAAATTTTCCTAATCTTTCTGTTCAAGCGCCATCTAC”, the binding signal was 0.349 RPM ratio (pull-down/input).

For the sequence “GATGATTGTTCTCCCAGCTGATGAATTGGTGTTGTCGAGTAAACAAATTTTCCTAATCTTTCTGTTCAAGCGCCATCTAC”, the binding signal was 3.18 RPM ratio (pull-down/input).

Turning to “GATGATTGTTCTCCCAGCTGATGAATTGTTTTCCTCGAGTAAACAAATTTTCCTAATCTTTCTGTTCAAGCGCCATCTAC”, the binding signal is 4.78 RPM ratio (pull-down/input).

With “GATGATTGTTCTCCCAGCTGATGAATTTGTTATTTCGAGTAAACAAATTTTCCTAATCTTTCTGTTCAAGCGCCATCTAC”, the binding signal was 7.62 RPM ratio (pull-down/input).

Consider “GATGATTGTTCTCCCAGCTGATGAATTTATTGAATCGAGTAAACAAATTTTCCTAATCTTTCTGTTCAAGCGCCATCTAC”, for which the binding signal is 0.822 RPM ratio (pull-down/input).

As to “GATGATTGTTCTCCCAGCTGATGAATTTAAGGCATCGAGTAAACAAATTTTCCTAATCTTTCTGTTCAAGCGCCATCTAC”, the binding signal was 0.732 RPM ratio (pull-down/input).

On to “GATGATTGTTCTCCCAGCTGATGAATTTGAATTTTCGAGTAAACAAATTTTCCTAATCTTTCTGTTCAAGCGCCATCTAC”, for which the binding signal is 0.538 RPM ratio (pull-down/input).

On to “GATGATTGTTCTCCCAGCTGATGAATTTTTTGCTTCGAGTAAACAAATTTTCCTAATCTTTCTGTTCAAGCGCCATCTAC”, for which the binding signal was 0.306 RPM ratio (pull-down/input).

For “GATGATTGTTCTCCCAGCTGATGAATTATGCAATTCGAGTAAACAAATTTTCCTAATCTTTCTGTTCAAGCGCCATCTAC”, the binding signal is 5.58 RPM ratio (pull-down/input).

With “GATGATTGTTCTCCCAGCTGATGAATTTAGTTGTTCGAGTAAACAAATTTTCCTAATCTTTCTGTTCAAGCGCCATCTAC”, the binding signal was 5.93 RPM ratio (pull-down/input).

For “GATGATTGTTCTCCCAGCTGATGAATTGGTGAGATCGAGTAAACAAATTTTCCTAATCTTTCTGTTCAAGCGCCATCTAC”, the binding signal is 0.341 RPM ratio (pull-down/input).

As to “GATGATTGTTCTCCCAGCTGATGAATTTCTAATTTCGAGTAAACAAATTTTCCTAATCTTTCTGTTCAAGCGCCATCTAC”, the binding signal was 0.301 RPM ratio (pull-down/input).

Regarding “GATGATTGTTCTCCCAGCTGATGAATTGTATTATTCGAGTAAACAAATTTTCCTAATCTTTCTGTTCAAGCGCCATCTAC”, the binding signal is 5.22 RPM ratio (pull-down/input).

Regarding “GATGATTGTTCTCCCAGCTGATGAATTTTGTGCCTCGAGTAAACAAATTTTCCTAATCTTTCTGTTCAAGCGCCATCTAC”, the binding signal is 1.84 RPM ratio (pull-down/input).

For the sequence “GATGATTGTTCTCCCAGCTGATGAATTTATCTAATCGAGTAAACAAATTTTCCTAATCTTTCTGTTCAAGCGCCATCTAC”, the binding signal was 0.706 RPM ratio (pull-down/input).

Turning to “GATGATTGTTCTCCCAGCTGATGAATTACCCCATTCGAGTAAACAAATTTTCCTAATCTTTCTGTTCAAGCGCCATCTAC”, the binding signal was 0.3 RPM ratio (pull-down/input).

On to “GATGATTGTTCTCCCAGCTGATGAATTATCAAACTCGAGTAAACAAATTTTCCTAATCTTTCTGTTCAAGCGCCATCTAC”, for which the binding signal was 0.363 RPM ratio (pull-down/input).

With “GATGATTGTTCTCCCAGCTGATGAATTCACGTCATCGAGTAAACAAATTTTCCTAATCTTTCTGTTCAAGCGCCATCTAC”, the binding signal is 0.59 RPM ratio (pull-down/input).

As to “GATGATTGTTCTCCCAGCTGATGAATTGGTGGCTTCGAGTAAACAAATTTTCCTAATCTTTCTGTTCAAGCGCCATCTAC”, the binding signal was 0.748 RPM ratio (pull-down/input).

In the case of “GATGATTGTTCTCCCAGCTGATGAATTTGTATTTTCGAGTAAACAAATTTTCCTAATCTTTCTGTTCAAGCGCCATCTAC”, the binding signal was 4.85 RPM ratio (pull-down/input).

On to “GATGATTGTTCTCCCAGCTGATGAATTTCATACATCGAGTAAACAAATTTTCCTAATCTTTCTGTTCAAGCGCCATCTAC”, for which the binding signal is 0.449 RPM ratio (pull-down/input).

For “GATGATTGTTCTCCCAGCTGATGAATTTAGTTGCTCGAGTAAACAAATTTTCCTAATCTTTCTGTTCAAGCGCCATCTAC”, the binding signal is 2.92 RPM ratio (pull-down/input).

Turning to “GATGATTGTTCTCCCAGCTGATGAATTATTATGTTCGAGTAAACAAATTTTCCTAATCTTTCTGTTCAAGCGCCATCTAC”, the binding signal was 1.3 RPM ratio (pull-down/input).

As to “GATGATTGTTCTCCCAGCTGATGAATTCTCCCATTCGAGTAAACAAATTTTCCTAATCTTTCTGTTCAAGCGCCATCTAC”, the binding signal is 0.243 RPM ratio (pull-down/input).

On to “GATGATTGTTCTCCCAGCTGATGAATTTCATGATTCGAGTAAACAAATTTTCCTAATCTTTCTGTTCAAGCGCCATCTAC”, for which the binding signal was 0.692 RPM ratio (pull-down/input).

As for “GATGATTGTTCTCCCAGCTGATGAATTGACACTCTCGAGTAAACAAATTTTCCTAATCTTTCTGTTCAAGCGCCATCTAC”, the binding signal was 0.6 RPM ratio (pull-down/input).

As for “GATGATTGTTCTCCCAGCTGATGAATTGCGCTGATCGAGTAAACAAATTTTCCTAATCTTTCTGTTCAAGCGCCATCTAC”, the binding signal is 0.898 RPM ratio (pull-down/input).

“GATGATTGTTCTCCCAGCTGATGAATTAGCGCATTCGAGTAAACAAATTTTCCTAATCTTTCTGTTCAAGCGCCATCTAC”: the binding signal was 7.23 RPM ratio (pull-down/input).

Values taken from paper PMC12820563, “FoxP3 forms a head-to-head dimer in vivo and stabilizes its multimerization on adjacent microsatellites”.
